Compounds without any hit were thinned out: in the full panel of roughly 83,000, 20% have a hit.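 Note: values are percent growth. 100 is the growth of untreated cells, values between 100 and 0 indicate rising inhibition; between -100 and 0 indicates cell death.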 A number with no mark means an inactive call. Calls of active or inactive are those of the source. How the source made its calls: active means growth percent below 10; inactive means the rest.
Tests used:
Assay in all cases: NCI-60 one-dose screen, 48 h (100 = growth as untreated, 0 = no growth, -100 = all killed)
Details in all cases: 10 µM unless noted
SR leukemia = tested on: SR leukemia
RPMI-8226 leukemia = tested on: RPMI-8226 leukemia
OVCAR-8 ovarian = tested on: OVCAR-8 ovarian
OVCAR-5 ovarian = tested on: OVCAR-5 ovarian
OVCAR-4 ovarian = tested on: OVCAR-4 ovarian
SK-OV-3 ovarian = tested on: SK-OV-3 ovarian
IGROV1 ovarian = tested on: IGROV1 ovarian
OVCAR-3 ovarian = tested on: OVCAR-3 ovarian
HS 578T breast = tested on: HS 578T breast
NCI/ADR-RES ovarian = tested on: NCI/ADR-RES ovarian
T-47D breast = tested on: T-47D breast
BT-549 breast = tested on: BT-549 breast
MDA-MB-435 melanoma = tested on: MDA-MB-435 melanoma
SW-620 colon = tested on: SW-620 colon
MCF7 breast = tested on: MCF7 breast
HCT-116 colon = tested on: HCT-116 colon
HCC-2998 colon = tested on: HCC-2998 colon
KM12 colon = tested on: KM12 colon

Compound | growth (SR leukemia) | growth (RPMI-8226 leukemia) | growth (OVCAR-8 ovarian) | growth (OVCAR-5 ovarian) | growth (OVCAR-4 ovarian) | growth (SK-OV-3 ovarian) | growth (IGROV1 ovarian) | growth (OVCAR-3 ovarian) | growth (HS 578T breast) | growth (NCI/ADR-RES ovarian) | growth (T-47D breast) | growth (BT-549 breast) | growth (MDA-MB-435 melanoma) | growth (SW-620 colon) | growth (MCF7 breast) | growth (HCT-116 colon) | growth (HCC-2998 colon) | growth (KM12 colon)
N#Cc1c(N2CCOCC2)nc(=S)[nH]c1-c1ccccc1 | 53.1% | 73.6% | 81.8% | 71.7% | 77.3% | 64.4% | 29.1% | 66.8% | 26.8% | 80.9% | 37.3% | 57.7% | 82.2% | 82.1% | 56.6% | 86.6% | 79.1% | 77.6%
C=CCOC(=O)C1=C(C)NC(=O)NC1c1c(Cl)n(C)c2ccccc12 (stereo not given) | 97.9% | 81.3% | 102% | 96% | 103% | 94.5% | 107% | 104% | 98.8% | 99.2% | 92.5% | 99.1% | 103% | 98.6% | 94.8% | 93.4% | 104% | 102%
CCN1C(=S)N(CC)C2C1NC(=S)N2/N=C/C=C/c1ccccc1OC (stereo not given) | 15.2% | 24.6% | 12.5% | 27.2% | 44.2% | 35% | 19.5% | -48% (active) | 16.3% | -9.38% (active) | 59.4% | 13.5% | -42.8% (active) | 23.8% | 17.9% | 13.6% | 11.6% | 15%
CC1(C)CCC(S(=O)(=O)c2ccc3c(c2)/C(=N\O)c2cc(S(=O)(=O)N4CCN(c5ccc(F)cc5O)CC4)ccc2-3)CC1 | -48.5% (active) | -45.9% (active) | -71.7% (active) | -69.3% (active) | -94% (active) | -98.5% (active) | -38.4% (active) | -83.4% (active) | -54.1% (active) | -3.41% (active) | -90.6% (active) | -86.7% (active) | -92.3% (active) | -81.5% (active) | -67.9% (active) | -96.6% (active) | -92.1% (active) | -90.3% (active)
O=C1NC(=O)c2c1c1c3ccccc3[nH]c1c1oc3cc(Br)ccc3c21 | 24.4% | 63.1% | 81.8% | 98.9% | 77.4% | 93.8% | 36.2% | 89.9% | 77.3% | 77.3% | 28.1% | 81.3% | 76.6% | 51.5% | 36.2% | 65.1% | 99.7% | 64.4%
COC(=O)/C(CCC=C(C)C)=C1\[C@@H](OC(C)=O)C[C@@]2(C)[C@H]1CC(=O)[C@H]1[C@@]3(C)CCC(N4CCCC4)[C@@H](C)[C@@H]3CC[C@@]12C (stereo not given in full) | 56.3% | 85.5% | 95.7% | 96.9% | 97.5% | 108% | 102% | 99.1% | 89.1% | 99.3% | 94.9% | 92.5% | 97.5% | 103% | 74.6% | 84.9% | 114% | 105%
O=C(Nc1ncc(Cc2ccccc2Cl)s1)c1cccs1 | 20.4% | 73.5% | 85.7% | 87.9% | 74.4% | 81.7% | 72.3% | 79.2% | 74.4% | 53.7% | 56.1% | 68.7% | 3.49% (active) | 58.6% | 46.3% | 58.1% | 72.8% | 29.3%
CC(C)(CO)N(CCO)CCO | 99.5% | 95% | 110% | 93.1% | 110% | 109% | 113% | 112% | 113% | 102% | 112% | 101% | 108% | 111% | 100% | 106% | 105% | 106%
CCCNc1nc2ccccc2c2c(=O)c3cccc(Cl)c3sc12 | 82.7% | 103% | 95.4% | 96.5% | 81.9% | 88.4% | 70.1% | 111% | 114% | 101% | 51.8% | 99% | 101% | 97.8% | 31.2% | 72.4% | 103% | 90.4%
O=C(CCCCCCN1CC(=O)N2[C@@H](c3ccc(Cl)cc3)c3[nH]c4ccccc4c3C[C@H]2C1=O)NO | 20.2% | 22.4% | 57.7% | 69.9% | 59.3% | 82.9% | 53.8% | 66.7% | 67.9% | 93% | 42.1% | 77.2% | 53.9% | 62.9% | 46.2% | 38.6% | 81.2% | 75.1%
